Source: PubChem
Pf apPOL inh: Pf-apPOL DNA polymerase inhibition. Recombinant Pf-apPOL, molecular beacon fluorescence, 1.5 h. inhibition, % at 10 µM. actives 0.25% (n = 210,000)
mHTT-CaM PPI inh: disrupts binding of mutant huntingtin to calmodulin | P42858 | AlphaScreen His-mHTT/GST-CaM binding, luminescence | inhibition, % at 15 µM | actives 3.6% (n = 190,000) | AID 1671202
A number is an active result. Rows were chosen to be rich in hits. Some 3.6% of all compounds tested hit in one or more screens of this group. Rule as the data show it: active = inhibition above about 50%; inactive = the rest.

COc1ccc(/C=C2\C(=O)NN(c3ccc(Cl)c(Cl)c3)C2=O)cc1 was read as Pf apPOL inh inactive and mHTT-CaM PPI inh inactive.
For CC(C)CC(=O)NC(c1cccs1)c1ccc2cccnc2c1O (stereo not drawn) the results were Pf apPOL inh inactive and mHTT-CaM PPI inh 100.
CCOc1ccccc1NC(=O)c1c(NCc2ccccn2)sc2c1CCC(C)C2 (stereo not drawn) was read as Pf apPOL inh inactive and mHTT-CaM PPI inh inactive.
For CCCn1c(C(=O)NCc2ccccn2)cc2sc(Br)cc21 the results were Pf apPOL inh inactive and mHTT-CaM PPI inh 72.0.
For CSc1nc(N)nc(SCc2ccc(Cl)c(Cl)c2)c1C#N the results were Pf apPOL inh inactive and mHTT-CaM PPI inh 74.0.
`O=C(NCC1CCN(C2CCCC2)CC1)C1CCCCC1` gave Pf apPOL inh inactive and mHTT-CaM PPI inh inactive.
Screening Cc1ccc(NCC(O)Cn2c(C)c(C)c3ccccc32)cc1 (stereo not drawn) returned Pf apPOL inh inactive and mHTT-CaM PPI inh inactive.
O=C(/C=C1\Sc2ccccc2NC1=O)NCCCN1CCN(c2ccc(F)cc2)CC1 was read as Pf apPOL inh inactive and mHTT-CaM PPI inh 74.
`COCC(=O)N1CCCC2(C1)Nc1ccccc1NC2=NC(C)(C)C` (stereo not drawn) gave Pf apPOL inh inactive and mHTT-CaM PPI inh 64.0.
For COC(=O)/C(C#N)=C\c1ccc([N+](=O)[O-])o1 the results were mHTT-CaM PPI inh inactive.
`CN(C)c1ccc(C=NC2=NN(c3ccccc3)CC2)cc1` gave Pf apPOL inh inactive and mHTT-CaM PPI inh inactive.
O=C(NCc1ccccc1)c1cc2n(n1)C(C(F)(F)F)CC(c1ccc3c(c1)OCO3)N2 (stereo not drawn) was read as Pf apPOL inh inactive and mHTT-CaM PPI inh inactive.
For CCN1CCN(C(=O)CN2C(=O)/C(=C/c3ccc(C(F)(F)F)cc3)Sc3ccccc32)CC1 the results were Pf apPOL inh inactive and mHTT-CaM PPI inh 68.
Screening CC(=O)N1CCN(CC(=O)N2N=C(c3ccc(C)c(C)c3)CC2c2ccccc2)CC1 (stereo not drawn) returned Pf apPOL inh inactive and mHTT-CaM PPI inh inactive.
For COc1cccc(N=Cc2ccc(O)c3c2OC(N)=C(C#N)C3c2ccccc2[N+](=O)[O-])c1 (stereo not drawn) the results were Pf apPOL inh inactive and mHTT-CaM PPI inh 95.0.
Screening CCC(C(=O)Nc1ncc(S(=O)(=O)c2ccc([N+](=O)[O-])cc2)s1)c1ccccc1 (stereo not drawn) returned Pf apPOL inh inactive and mHTT-CaM PPI inh 61.
`COc1cc(NC(=O)C2CCCN(c3cc(=O)n(C)c(=O)n3C)C2)cc(OC)c1OC` (stereo not drawn) gave Pf apPOL inh inactive and mHTT-CaM PPI inh inactive.
COC(=O)c1ccc(Oc2c(C)oc3c(CN4CCCC4)c(O)ccc3c2=O)cc1 was read as Pf apPOL inh inactive and mHTT-CaM PPI inh inactive.
`Cc1ccc(C)c(N2C=C(C#N)S(=O)(=O)c3c(F)cccc32)c1` gave Pf apPOL inh inactive and mHTT-CaM PPI inh inactive.
`CCC[C@H]1[C@@H](OC(=O)N2CCOCC2)CC[C@@]23CCCN2C(=O)CCC[C@@H]13` gave Pf apPOL inh inactive and mHTT-CaM PPI inh inactive.
For COc1cccc(C2C=C(c3ccc(F)cc3)Nc3ncnn32)c1OC(F)F (stereo not drawn) the results were Pf apPOL inh inactive and mHTT-CaM PPI inh 73.
Cc1cccc(Cc2c(C)nc3c(C(=O)O)cnn3c2C)c1 was read as Pf apPOL inh inactive and mHTT-CaM PPI inh inactive.
Cc1c(C(=O)N2CCN(c3ccc(Cl)cc3[N+](=O)[O-])CC2)oc2ccccc12 was read as Pf apPOL inh inactive and mHTT-CaM PPI inh 61.0.
CN1C(=O)c2cccnc2Sc2cc(C(=O)NCc3cccc(Cl)c3)ccc21 was read as Pf apPOL inh inactive and mHTT-CaM PPI inh 52.
For CCOc1ccccc1C1CC(c2ccc(Br)cc2)Nc2nc(N)nn21 (stereo not drawn) the results were Pf apPOL inh inactive and mHTT-CaM PPI inh 99.
Screening CN1CCN(Cc2ccc(-c3cccc([N+](=O)[O-])c3)o2)CC1 returned Pf apPOL inh inactive and mHTT-CaM PPI inh inactive.
For CCCN1c2ccccc2-c2c(ssc2=S)C1(C)C the results were mHTT-CaM PPI inh inactive.
`O=C(Nc1ccc2c(c1)C1C=CCC1C(C(=O)O)N2)c1ccc(Cl)cc1Cl` (stereo not drawn) gave Pf apPOL inh inactive and mHTT-CaM PPI inh 94.
Screening COc1nccnc1N1CCC(NC(=O)NCc2ccc(F)cc2)C1 (stereo not drawn) returned Pf apPOL inh inactive and mHTT-CaM PPI inh inactive.
`Cc1cccc(CCNC(=O)c2cc3n(n2)CCCN(Cc2ccccc2)C3=O)c1` gave Pf apPOL inh inactive and mHTT-CaM PPI inh inactive.
`Cc1[nH]c2ccccc2c1C(c1ccncc1)N1CCC(C)CC1` (stereo not drawn) gave Pf apPOL inh inactive and mHTT-CaM PPI inh inactive.
CSc1ccc(C=NNc2ccc(Cl)cc2Cl)s1 was read as Pf apPOL inh inactive.
